22 molecules from PMC12136788 can be followed below.

First the molecules themselves.
B1: chr19:37005844:37005845:-_ENSG00000254004_ENST00000523638|hu_mus|FALSE|FALSE (ssRNA)
RNA: GGGAGUUCUACAGUCCGACGAUCGGGAGUUUUCUUAGAUUCACUGGGUCUCUCUUCGGUAUGUUGUUUCUGAUGAGAAAGGAAGUUUCCUCUCUGGCUGAAGGCCUUCCCACAUUCCCCACACUUGUAGGACUCCCUCCUUGGCAACAGAGGAUUGAGCAUCA
B2: 118238769_118243032_844_CDS_ENSMUSG00000005102_ENSMUST00000005233|mouse|control|control (ssRNA)
RNA: GGGAGUUCUACAGUCCGACGAUCAGAGAAAUGGAGGAUGUCACACGAGCCAGGAGAGGGUUCACCACUACACACAGAAUACUGACGUUCUCGCCUGGACCUUCCUGAGGAGUAUGUCCGGGCUUUACCAUUUCCUACAAAGUCCAACAGAGGAUUGAGCAUCA
B3: chr1:150192712:150192713:-_ENSG00000143401_ENST00000314136|hu_hu|FALSE|FALSE (ssRNA)
RNA: GGGAGUUCUACAGUCCGACGAUCGCACCAUACUACACCUGUGUAAAAGUGAUCAUGUUUUAAUUAUGGGCUAAAAAUGACUAAUACAGUAAGCUUGAAUUUAAAAAAUUAAGUCUAAAUAAAUUGCUAGGGAAUUCCACAAUGCAACAGAGGAUUGAGCAUCA
B4: chr16:94690093:94690094:+_ENSMUSG00000040785_ENSMUST00000117648|mus_hu|mus_mus_mus_hu_True|18_68 (ssRNA)
RNA: GGGAGUUCUACAGUCCGACGAUCGGGCUGGGAUGACGGACACACAGCCUCGAUUCCAGGGGGAAAAAAAAAUAGCCGAUACUAAUUAAAAAGUGUUAAUGAUUUUUGAAAAUCAGAUGUAGAUUAAAAAAGAUGAAAAGCAAACAACAGAGGAUUGAGCAUCA
B5: chr16:11966626:11966627:-_ENSG00000103342_ENST00000563468|hu_hu|FALSE|FALSE (ssRNA)
RNA: GGGAGUUCUACAGUCCGACGAUCUUGUAACAUGUGCACACACACUCGCACACUCAGAAUGAUCUGCCUGGGGGAAAAAUACUAAAUAUGCCUAAGGGGAAAAUGAAAAAUAAAAAAAUUCCUGUAGGUUUUCAUUAUUGUAGGCAACAGAGGAUUGAGCAUCA
B6: chr12:72179577:72179578:+_ENSG00000080371_ENST00000261263|hu_mus|motif|central (ssRNA)
RNA: GGGAGUUCUACAGUCCGACGAUCGUUUAGCACUUAAGGUCUCUGCAGUGUUAUAAACGUAAUUGAAAAUACUGUUAAUUCGGUAACUCCAUUGGUAAAAUGAUGUGACUUGGAAUAUGGCAGUCUUCAUGUUGAGGGCAAUGACAACAGAGGAUUGAGCAUCA
B7: chr4:25749455:25749456:-_ENSG00000091490_ENST00000264868|hu_hu|hu_hu_hu_mus_False|8_68 (ssRNA)
RNA: GGGAGUUCUACAGUCCGACGAUCGCACUAUGACCUCUAGAAAAAUCCACAGGGGGAAAAAAUGUAAACCAAUUUACAAUGUUAUCGCCUUCCCUGUGUGUGGAGUGUUUGUCUCAAGGCUCCUUCUUGCCUUAUAAUUUGGGACAACAGAGGAUUGAGCAUCA
B8: chr1:150192712:150192713:-_ENSG00000143401_ENST00000314136|hu_hu|motif|central (ssRNA)
RNA: B3 RNA with U81G, A82G
B9: chr4:144460044:144460045:+_ENSG00000153147_ENST00000283131|hu_mus|hu_hu_hu_mus_False|18_68 (ssRNA)
RNA: GGGAGUUCUACAGUCCGACGAUCACGGUCCAUAGCCUGAAGAUCAACUUGCGGAUUCCAAUCUGAGUCAUACAAAAUGACUACAUCAGCAGUUGCAAGAUUGAUGCCCAGACCACCAGCACGCGUGCUUAGCAUAAAUACAAACAACAGAGGAUUGAGCAUCA
B10: 47062174_47062422_1437_CDS_ENSG00000130985_ENST00000335972|human|control|control (ssRNA)
RNA: GGGAGUUCUACAGUCCGACGAUCGACCUCUUUGUCCUCAGGGAGACACUCAAGGGCAUCAAAGUAUAGCCACUGCAUGAUGGGCAUGAACUUCCCGGAGCAGGCCUUCAUGACUUCCUGGGCAGCCAGGCCCCCAAUGAAGGCCAACAGAGGAUUGAGCAUCA
B11: chr6:35489678:35489679:-_ENSMUSG00000029840_ENSMUST00000031866|mus_hu|FALSE|FALSE (ssRNA)
RNA: GGGAGUUCUACAGUCCGACGAUCAGAAGAUGAGGAGGCGGUGGCAGCAGCAAGCGGAUGCCGCCGGGCGAGAGGGAGGCAGGGCCGCGCGAAGCCGGAGAGGAGAAGAAGAGAAGGAGGGUUAGGCUGCCAGGCGGGCGAGGCCAACAGAGGAUUGAGCAUCA
B12: 98346538_98346658_211_5pUTR_ENSG00000077147_ENST00000371142|human|control|control (ssRNA)
RNA: GGGAGUUCUACAGUCCGACGAUCCAGCCACAGCGCGGCGGCCGCCGCCACGCCAAGAGCGCCAGGCAGCGGCCUCAUCCUCCGCGCCCCUCCGGCCCGGAGCCGGCUCACCGACUCCUCCUCCCGCCGCCGCCUCCUCCGCCGCAACAGAGGAUUGAGCAUCA
B13: chr9:123912698:123912699:+_ENSG00000119397_ENST00000373850|hu_hu|FALSE|FALSE (ssRNA)
RNA: GGGAGUUCUACAGUCCGACGAUCAUGGUGUUCAGGGACGUUGCAAUGCAGCACACCCAUAGGGAUGAAGGGGAUGGAGAAGUUGGGGGGUGGAGGCCCAUACACCAUGGGGGCCCCAGCAGGAGGUGGGCCAUAAACAACAGUCAACAGAGGAUUGAGCAUCA
B14: 126416003_126416123_291_3pUTR_ENSMUSG00000078429_ENSMUST00000105256|mouse|control|control (ssRNA)
RNA: GGGAGUUCUACAGUCCGACGAUCAGGCGGCCUGCACAGAGGGCGGGCGGGCCAGGCGGCGGCUUCCCCGGUGCCCCCAGCCCCGAUCCCCCGGUGGCAGCUCCGGGCUCCUCAGUUUGGGUCCAACAUGGAGAAUCCGGAGCGCAACAGAGGAUUGAGCAUCA
B15: 44991723_44991843_1432_CDS_ENSMUSG00000038518_ENSMUST00000173246|mouse|control|control (ssRNA)
RNA: GGGAGUUCUACAGUCCGACGAUCCUGAGCAGACCGAUGCGAAGGGGGAGGUUGGUGGUUGGCAGCAAGUCCCUUGGCAGAGGAAGCCGCAGCCGAGGCGGCCGUGGGCUGAGCCCCUGAAGCCUGUUCUCUCCGGCUGUCUGCCAACAGAGGAUUGAGCAUCA
B16: chr7:133967480:133967481:+_ENSMUSG00000058966_ENSMUST00000079423|mus_mus|FALSE|FALSE (ssRNA)
RNA: GGGAGUUCUACAGUCCGACGAUCAGGGAGUUGGAGGUGAAGAAGGGAUUGCCAAGCCAGAAAGGGAGAGAGAAAGAGGGAGGGGGAGGCACAAAGGGGCCAGGGCGGGGACAGGAUGGGACAAGAGGACCAGUUCAGGGCAAGCAACAGAGGAUUGAGCAUCA
B17: 62352434_62352554_269_CDS_ENSMUSG00000018509_ENSMUST00000018653|mouse|control|control (ssRNA)
RNA: GGGAGUUCUACAGUCCGACGAUCCUGCUCCCCCAGGUCGAGCGCCGACACCGAGGCGGCGGGGGUGACCGCCGGCGGUGGCUCCUCGGCGGCCGCCUCCUGGGCCCGCGGCGGUGGCUUGGGCCGCGGCUUUGCCGACGGCUGCAACAGAGGAUUGAGCAUCA
B18: chr6:30691630:30691631:+_ENSG00000196230_ENST00000327892|hu_hu|FALSE|FALSE (ssRNA)
RNA: GGGAGUUCUACAGUCCGACGAUCAGCUCGAUACUGCUGGCUUCCACGGCUGGUGAGAGGGGCAAAGCCAGGCAUAAAGAAAUGGAGACGUGGGAAGGGGACCAUGUUGACUGCCAACUUGCGGAGGUCAGCAUUGAGCUGGCCCAACAGAGGAUUGAGCAUCA
B19: chr2:180329438:180329439:+_ENSMUSG00000049401_ENSMUST00000029087|mus_hu|FALSE|FALSE (ssRNA)
RNA: GGGAGUUCUACAGUCCGACGAUCCUCUGAGGCACUCUGAGGGCCUGGCUCUGUGGGCGGCUGCUCCCGCCGGCUCAGCUCCAGCUUCCUCUUCUUGCUCUCUUUGGGGCUUAAGGGCUCCGGCCUAUCUUCCCCGUGGCCCCCCAACAGAGGAUUGAGCAUCA
B20: 132387670_132387790_77_5pUTR_ENSG00000170606_ENST00000304858|human|control|control (ssRNA)
RNA: GGGAGUUCUACAGUCCGACGAUCGGUACUGCAACCGAGAGCGCUGCUCAGGCCGGCUCCGGCUCAGUGGCCGCAGAGGAGGCGCCGGUAGCGGGGGCGGAGAAGAUCUCGAAAGAUCUCGUUGCGACGAGAGCGGAGCCGCAGCAACAGAGGAUUGAGCAUCA
B21: 86322860_86322980_198_3pUTR_ENSG00000135018_ENST00000376395|human|control|control (ssRNA)
RNA: GGGAGUUCUACAGUCCGACGAUCCUUCCUCCUCCCUGCCCCUUCCCCCACGUCCCUUCGCCGGCGCCGCGCGGAGCACGCCGGGUAACGCGCCUGGCGGCGUCGCCGAGUCAUCCCCGGCUGGCGCGACUUUGAGCUCAGCCUCAACAGAGGAUUGAGCAUCA
B22: 91300164_91300284_179_3pUTR_ENSMUSG00000038459_ENSMUST00000117085|mouse|control|control (ssRNA)
RNA: GGGAGUUCUACAGUCCGACGAUCCCGCCGGGGCGGGCGCGGGGGUCGCCGCGGGAGCGGGCGCGCGCUGCUCGGGCGCCAGCACCGUGUAGGUGGGUUCGGGCGGCAGGAAGGCCAGCUUGGCGGCGAUGCGGCUCGGACAAGCAACAGAGGAUUGAGCAUCA

Residue numbers refer to the chain shown, from its start. The full ranking holds about 24,000 sequences; the median of “enrichment r” is about 0.99, and the highest 2% start at about 3.7. Only a selection was taken, and the highest values are over-represented in it overall.

The assay deals with T1, UNK ZnF1-3 (human, UniProt Q9C0B0 31-174).
T1 sequence: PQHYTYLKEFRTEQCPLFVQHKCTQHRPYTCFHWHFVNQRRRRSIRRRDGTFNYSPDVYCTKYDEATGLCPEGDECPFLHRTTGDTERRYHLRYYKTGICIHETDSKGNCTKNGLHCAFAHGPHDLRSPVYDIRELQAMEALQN
The assay is described as follows: nsRBNS (natural sequence RNA bind-n-seq); RBNS binding buffer (assumed for nsRBNS): 25 mM Tris pH 7.5, 150 mM KCl, 3 mM MgCl2, 0.01% Triton X-100, 500 ug/ml BSA, 20 U/ml SUPERase-In, 4 C; UNK is unkempt and MSI1 is Musashi-1; names of the RNAs are library labels; protein concentration not given here; high values mean tight binding.
Molecule B1 came in with a binding signal of 0.845 enrichment R.
Turning to B2, the binding signal was 1.63 enrichment R.
On to B3, for which the binding signal came to 5.25 enrichment R.
Under B4 stands 3.66 enrichment R; under B5, 3.28 enrichment R; under B6, 0.946 enrichment R.
In the case of B7 it was 0.719 enrichment R.
As for B8, the binding signal turned out to be 5.11 enrichment R.
Under B9 stands 1.01 enrichment R; under B10, 1.06 enrichment R; under B11, 3.69 enrichment R.
Under B12 stands 5.42 enrichment R; under B13, 1.48 enrichment R.
Under B14 stands 2.26 enrichment R; under B15, 1.39 enrichment R; under B16, 5.53 enrichment R.
The molecule B17 returned a binding signal of 4.47 enrichment R.
In turn, B18 showed a binding signal of 1.75 enrichment R.
In the case of B19 it was 0.81 enrichment R.
In the case of B20 it was 1.09 enrichment R; in that of B21, 0.759 enrichment R; in that of B22, 0.777 enrichment R.
